Assay results published in PubChem BioAssay (EPA / NIEHS).
Records with an inconclusive call do not appear. Where a structure was tested more than once in an assay, its records may differ in their call. Active and inactive are the calls of the source. Rule for the calls: active = hit-call score of the fitted dose curve at least 0.9, where 1 is the maximum; inconclusive = response in the unintended direction; inactive = score below 0.9.

Assay: ACEA_AR_agonist_AUC_viability: ACEA Biosciences xCELLigence Real-Time Cell Analysis on Androgen Receptor Agonism for Viability (AID 2283775);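 for AC50: viability read 80 hours after compound addition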
How it was run: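 Viability endpoint from xCELLigence impedance in 22Rv1 prostate cells at 80 h. Eight-point series, 100 uM maximum final.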

Compound | AC50 | outcome
CCOC1Oc2ccc(OS(C)(=O)=O)cc2C1(C)C (configuration not stated) | 25.7 µM (active) | 
CC(C)N(C(=O)COc1nnc(C(F)(F)F)s1)c1ccc(F)cc1 | 21.4 µM (active) | 
O=[N+]([O-])c1c(Cl)c(Cl)c(Cl)c(Cl)c1Cl | 58.6 µM (active) | 
O=C(O)C(F)(F)C(F)(F)C(F)(F)C(F)(F)C(F)(F)C(F)(F)C(F)(F)F |  | inactive
O=[N+]([O-])/N=C1\NCCN1Cc1ccc(Cl)nc1 |  | inactive
CC(C)OC(=O)Nc1cccc(Cl)c1 | 86.1 µM (active) | 
O=C(O)COc1ccc(Cl)cc1Cl |  | inactive
C[C@H]1[C@H](c2ccc(Cl)cc2)SC(=O)N1C(=O)NC1CCCCC1 | 73 µM (active) | 
CCc1ccc(C(=O)NN(C(=O)c2cc(C)cc(C)c2)C(C)(C)C)cc1 | 50 µM (active) | 
Cc1[nH]c(=O)n(C(C)(C)C)c(=O)c1Cl |  | inactive
ClC1C(Cl)C(Cl)C(Cl)C(Cl)C1Cl (configuration not stated) |  | inactive
O=C(O)CCCOc1ccc(Cl)cc1Cl |  | inactive
CCC(C)(C)C(=O)OC1=C(c2ccc(Cl)cc2Cl)C(=O)OC12CCCCC2 | 81.9 µM (active) | 
CCC(C)(NC(=O)c1cc(Cl)c(C)c(Cl)c1)C(=O)CCl (configuration not stated) | 26.5 µM (active) | 
CC(C)(C)C(O)C(Oc1ccc(Cl)cc1)n1cncn1 (configuration not stated) |  | inactive
C#CCN1C(=O)COc2cc(F)c(N3C(=O)C4=C(CCCC4)C3=O)cc21 | 50 µM (active) | 
CC[C@H](C)[C@H]1O[C@]2(C=C[C@@H]1C)C[C@@H]1C[C@@H](C/C=C(\C)[C@@H](O[C@H]3C[C@H](OC)[C@@H](O[C@H]4C[C@H](OC)[C@@H](O)[C@H](C)O4)[C@H](C)O3)[C@@H](C)/C=C/C=C3\CO[C@@H]4[C@H](O)C(C)=C[C@@H](C(=O)O1)[C@]34O)O2 (tested in a mixture with another compound) | 4.08 µM (active) | 
CCN(CC)C(=O)SCc1ccc(Cl)cc1 | 62.2 µM (active) | 

Assay: ACEA_AR_antagonist_AUC_viability: ACEA Biosciences xCELLigence Real-Time Cell Analysis on Androgen Receptor Antagonism for Viability (AID 2283776);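 note: 22Rv1 human prostate cancer cells growing on impedance electrode plates; area under impedance growth curve at 80 h after dosing as viability; hits lower the growth signal relative to DMSO meaning cytotoxicity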
How it was run: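 Real-time electrical impedance tracks 22Rv1 proliferation after continuous compound exposure (top 100 uM final, 1:4 steps, 8 concentrations). The 80 h area-under-curve serves as the cytotoxicity readout relative to DMSO.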

Compound | AC50 | outcome
CC(C)(C)C(O)/C(=C\c1ccc(Cl)cc1Cl)n1cncn1 (configuration not stated) | 20.3 µM (active) | 
CCOC1Oc2ccc(OS(C)(=O)=O)cc2C1(C)C (configuration not stated) | 25.6 µM (active) | 
CC(C)N(C(=O)COc1nnc(C(F)(F)F)s1)c1ccc(F)cc1 | 50 µM (active) | 
O=[N+]([O-])c1c(Cl)c(Cl)c(Cl)c(Cl)c1Cl | 50 µM (active) | 
O=C(O)C(F)(F)C(F)(F)C(F)(F)C(F)(F)C(F)(F)C(F)(F)C(F)(F)F | 37.7 µM (active) | inactive
O=[N+]([O-])/N=C1\NCCN1Cc1ccc(Cl)nc1 |  | inactive
CC(C)OC(=O)Nc1cccc(Cl)c1 | 50 µM (active) | 
O=C(O)COc1ccc(Cl)cc1Cl |  | inactive
C[C@H]1[C@H](c2ccc(Cl)cc2)SC(=O)N1C(=O)NC1CCCCC1 | 12.4 µM (active) | 
CCc1ccc(C(=O)NN(C(=O)c2cc(C)cc(C)c2)C(C)(C)C)cc1 | 50 µM (active) | 
CNC(=O)Oc1ccccc1OC(C)C |  | inactive
N#Cc1c(Cl)c(Cl)c(Cl)c(C#N)c1Cl | 3.7 µM (active) | 
Cc1[nH]c(=O)n(C(C)(C)C)c(=O)c1Cl |  | inactive
ClC1C(Cl)C(Cl)C(Cl)C(Cl)C1Cl (configuration not stated) | 37.8 µM (active) | inactive
O=C(O)CCCOc1ccc(Cl)cc1Cl |  | inactive
CCC(C)(C)C(=O)OC1=C(c2ccc(Cl)cc2Cl)C(=O)OC12CCCCC2 |  | inactive
CCC(C)(NC(=O)c1cc(Cl)c(C)c(Cl)c1)C(=O)CCl (configuration not stated) | 22 µM (active) | 
CC(C)(C)C(O)C(Oc1ccc(Cl)cc1)n1cncn1 (configuration not stated) | 39.9 µM (active) | 
C#CCN1C(=O)COc2cc(F)c(N3C(=O)C4=C(CCCC4)C3=O)cc21 | 50 µM (active) | 
CC[C@H](C)[C@H]1O[C@]2(C=C[C@@H]1C)C[C@@H]1C[C@@H](C/C=C(\C)[C@@H](O[C@H]3C[C@H](OC)[C@@H](O[C@H]4C[C@H](OC)[C@@H](O)[C@H](C)O4)[C@H](C)O3)[C@@H](C)/C=C/C=C3\CO[C@@H]4[C@H](O)C(C)=C[C@@H](C(=O)O1)[C@]34O)O2 (tested in a mixture with another compound) | 4.93 µM (active) | 
OCCOc1ccccc1 |  | inactive
CCN(CC)C(=O)SCc1ccc(Cl)cc1 | 65.8 µM (active) | 
